This is one part of a sample in which hits are shown more often than they occur.
PTAP-TSG101 blk = qHTS Validation Assay for Inhibitors of HIV-1 Budding by Blocking the Interaction of PTAP/TSG101: Sytravon Library Screen; 44,000 tested, under 10 active; Tumor susceptibility gene 101 protein (Homo sapiens), Q99816; Fluorescence polarization, FITC-PTAP peptide/Tsg101, 20 min; Potency, µM (top dose mostly 115 µM), usual class: inhibitors; note: potency is the fitted concentration of half-maximal effect; 0% is about no effect
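Fluorescence polarization: Tsg101 binding domain (10 uM final) in 10 mM HEPES pH 7.5, 0.15 M NaCl, 0.01% Tween 20, 3 mM EDTA, 0.1 mM TCEP; compounds pinned; FITC-PTAP peptide 50 nM final; 20 min, r.t.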
NTMT1 inh = Primary qHTS for Inhibitors of N-terminal methyltransferase 1 (NTMT1): MTaseGlo Assay. N-terminal Xaa-Pro-Lys N-methyltransferase 1 (Homo sapiens), Q9BV86. NTMT1 MTase-Glo SAH luminescence, purified enzyme. Potency, µM (doses to about 114 µM), for the others: at the highest dose activity change, negative = inhibition, most hits filed as inhibitors. 2.5% of 59,000 active;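 note: potency is the fitted concentration of half-maximal effect; plate controls were DMSO vehicle for no effect and no enzyme for full effect; nearly all actives have a fitted effect of over 65% in size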
Target sequence (Q9BV86 whole entry, looked up): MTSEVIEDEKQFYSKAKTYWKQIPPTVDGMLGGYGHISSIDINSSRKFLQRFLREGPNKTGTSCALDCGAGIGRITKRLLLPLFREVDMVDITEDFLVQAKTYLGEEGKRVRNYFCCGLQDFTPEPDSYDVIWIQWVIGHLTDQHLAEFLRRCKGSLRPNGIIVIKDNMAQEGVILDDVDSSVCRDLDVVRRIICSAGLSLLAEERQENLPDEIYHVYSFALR
FH mod = Identification of activators of human fumarate hydratase by quantitative high-throughput screening. Fumarate hydratase, mitochondrial (Homo sapiens), P07954. Potency, µM (doses to about 79.9 µM), for the others: top-dose activity change, negative = inhibition, hits mostly inhibitors. AID 1347055, 2019. FH coupled MDH/diaphorase resazurin fluorescence, 15 min. 0.22% of 54,000 active; note: potency is the fitted concentration of half-maximal effect; % is set by controls: 0 for no effect and ±100 for the full control effect; the screen sought activators but most active calls are inhibition curves; nearly all actives have a fitted effect of over 45% in size
Target sequence (P07954 whole entry, looked up): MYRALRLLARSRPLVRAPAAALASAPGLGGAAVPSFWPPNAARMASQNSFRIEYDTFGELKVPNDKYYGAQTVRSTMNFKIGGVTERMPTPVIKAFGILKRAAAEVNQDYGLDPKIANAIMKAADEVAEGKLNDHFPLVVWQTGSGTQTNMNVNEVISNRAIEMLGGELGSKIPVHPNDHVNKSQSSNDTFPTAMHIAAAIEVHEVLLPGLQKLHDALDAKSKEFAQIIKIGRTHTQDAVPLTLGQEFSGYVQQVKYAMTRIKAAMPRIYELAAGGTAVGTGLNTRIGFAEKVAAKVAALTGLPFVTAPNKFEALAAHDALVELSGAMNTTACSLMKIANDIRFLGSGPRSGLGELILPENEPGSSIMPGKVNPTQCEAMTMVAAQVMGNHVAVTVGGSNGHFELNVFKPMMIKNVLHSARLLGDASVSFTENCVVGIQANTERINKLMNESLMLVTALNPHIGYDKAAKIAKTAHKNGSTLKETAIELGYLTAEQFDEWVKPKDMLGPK
B2AR arrestin ag = qHTS assay of beta-arrestin-biased ligands of beta2-adrenergic receptor: NCGC Sytravon Library Screen; HTLA Tango cells, beta-arrestin recruitment, luciferase luminescence, 18 h; Potency, µM (titrated, usually from 46.1 µM), actives largely listed as activators; AID 1347077, 2019; Beta-2 adrenergic receptor (Homo sapiens), P07550; 44,000 tested, under 10 active;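 note: potency is the fitted concentration of half-maximal effect; 0% = DMSO and full agonism = EC100 isoproterenol or metaproterenol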
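Ligand-induced beta-arrestin recruitment to recombinant beta2-AR is measured via a tTA-driven luciferase reporter in Tango cells after 18 hr compound exposure at 37 degrees C. Concentrations span up to 46 microM.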
GALK inhibitor = qHTS Assay for Inhibitors of Human Galactokinase (GALK): NCGC Sytravon Library Screen. recombinant GALK, Kinase-Glo ATP luminescence, 1 h. Potency, µM (top dose mostly 57.5 µM), inactives show at the highest dose activity, negative = inhibition, usual class: inhibitors. 44,000 tested, under 10 active. AID 1347072, 2019;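 note: plate controls were full GALK reaction for no effect and reaction lacking GALK for full effect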
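Luminescent ATP-depletion readout (Kinase-Glo Plus) after 1 h room-temperature incubation of human GALK (5 nM) with galactose 100 µM and ATP 35 µM, pH 8.0 HEPES/Mg2+ buffer; compounds tested in qHTS format.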
GALC G270D up = A Novel Cell-Based Assay to Identify Small Molecules for B -Galactocerebrosidase; 145M-Twi-hGALC-G270D cells (Twitcher mouse brain line with human GALC G270D), HMU-beta-Gal fluorescence, 48 h; 0.1% of 45,000 active; P54803; Potency, µM (doses to about 57.5 µM), most hits filed as activators; note: potency is the fitted concentration of half-maximal effect; 0% is about no effect; nearly all actives have a fitted effect of over 65% in size
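Brain-derived Twitcher mouse 145M-Twi cells stably expressing human GALC-G270D or wild-type GALC, treated live, then residual GALC activity read by fluorescence of HMU-b-Gal substrate (0.1 mM final) in citrate-phosphate buffer pH 5.2 with sodium taurocholate. Signal increase indicates enhancement.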
The depositor's hits bear a star; i = inactive; u = inconclusive; x = no result shown; ! = not active in a repeat; [ ] = remark or other dose. Calls come from the whole dose curve; as a rule, active = well fitted curve in the direction sought with a large enough effect; inconclusive = small, poorly fitted or top-dose-only effect, or another doubt; inactive = no such curve, though single readings can be large; an effect the other way counts as inactive or inconclusive.

SMILES | PTAP-TSG101 blk | NTMT1 inh | FH mod | B2AR arrestin ag | GALK inhibitor | GALC G270D up
C=C(C(=O)O)[C@@H]1CC[C@@]2(C)CC[C@@H](O)C(=C)C2C1 (stereo partly specified) | x | 15%[57.5 µM] | 16% | x | x | x
CC(C)c1onc(-c2c(Cl)cccc2Cl)c1COc1ccc(/C=C/c2cccc(C(=O)O)c2)c(Cl)c1 | x | 32µM* | x | x | x | x
Cc1ccc(OCCn2c(CCNC(=O)CCc3ccc(N)cc3)nc3ccccc32)cc1 | x | -1%[57.5 µM] | x | x | x | x
Cc1cc(N[S+](=O)([O-])c2ccc(NC(=O)Cc3ccccc3Cl)cc2)no1 | x | 14% | x | x | x | x
CCOc1ccc(CCNC(C)=O)cc1OCC | x | 50µM* | x | x | x | x
Cc1ccc(-c2nc(CS(=O)(=O)CC(=O)NCc3ccc(Cl)cc3)c(C)o2)cc1 | i | -4% | 0% | i | 9% | i
Cc1c(C)n(Cc2ccccc2)c2ccc(C(=O)OCCN(C)C)cc12 | x | 5.6µM* | -8%[53.3 µM] | x | x | i
Cc1cccc(C)c1Nc1c(-c2ccccc2Cl)nc2cnccn12 | i | -19% | -4% | i | -3% | 22µM*
Oc1ccc(/C=C/c2cc(O)cc(O)c2)cc1 | x | 45µM*! | u | x | x | i
O=C(O)C1(C(=O)O)CCC1.[NH2-].[NH2-].[Pt+2] | x | 18µM* | u | x | x | i
N#Cc1c(-c2cccc(Br)c2)no[n+]1[O-] | x | 5% | x | x | x | x
Cc1ccc(NC(=O)CN2C(=O)N/C(=C\c3cccn3-c3ccc(C(=O)NS(C)(=O)=O)cc3)C2=O)cc1 | x | 79µM* | x | x | x | x
C=C(C)[C@@H]1CCC2=CC(=O)C[C@@H](C)[C@]2(C)C1 | x | 4%[228 µM] | 4%[162 µM] | x | x | x
O=C(NCCc1nc2ccccc2n1CCOc1ccc(F)cc1)C1CCCCC1 | x | 19% | x | x | x | x
Nc1nnc2c(n1)[nH]c1ccccc12 | i | -1% | -16% | i | 0% | i
O=S(=O)(Nc1nc(-c2ccccc2C(F)(F)F)nc2ccccc12)c1ccc(Br)cc1 | x | 9% | x | x | x | x
COc1ccc(-c2ccc3c(N)c(C(=O)Nc4cccc(C)c4)sc3n2)cc1 | i | 7% | 3% | i | -13% | i
C/C=C(/COC(=O)/C(C)=C/C)C(=O)OC(CC)c1ccc(OC)c(OC)c1 (stereo unspecified) | x | 17%[29.8 µM] | 1%[53.3 µM] | x | x | x
O=C1Nc2ccc(S(=O)(=O)Nc3ccccc3O)c3cccc1c23 | i | -20% | u | i | 2% | i
Cc1cc(F)ccc1S(=O)(=O)Nc1cc2c(C(=O)O)c(C)oc2c2ccccc12 | i | 4% | 16µM* | i | 0% | i
O=S(=O)(Nc1ccc(C2CCNCC2)cc1)c1ccc(NCc2cccc(Cl)c2O)cc1 | x | 22µM* | x | x | x | x
Oc1cccc(-c2nc(N3CCOCC3)c3sccc3n2)c1 | x | 40µM* | 1% | x | x | x
Oc1cccc(-c2c3nc(c(-c4cccc(O)c4)c4ccc([nH]4)c(-c4cccc(O)c4)c4nc(c(-c5cccc(O)c5)c5ccc2[nH]5)CC4)C=C3)c1 | x | 22µM* | -22%[53.3 µM] | x | x | i
CCOC(=O)c1c(N)n(-c2cccc(OC)c2)c2nc3ccccc3nc12 | i | 13% | -3% | i | 1% | 4µM*
CC(C)CN(CC(C)C)CC(O)Cn1cc(/C=C/C(=O)c2ccccc2)c2ccccc21 (stereo unspecified) | i | 5% | -19% | i | -2% | i
SMILES | PTAP-TSG101 blk | NTMT1 inh | FH mod | B2AR arrestin ag | GALK inhibitor | GALC G270D up
CC(C)(NC(=O)Nc1ccccc1Cl)C(=O)N1CCC(C(=O)O)CC1 | x | 12% | x | x | x | x
CCC(C)n1c(=N)c(C(=O)NC2CCCCC2)cc2c(=O)n3cc(C)ccc3nc21 (stereo unspecified) | i | -1% | -2% | i | 1% | 32µM*
COc1cc(O)c2c(=O)c(O)c(-c3ccc(O)c(O)c3)oc2c1 | x | 25µM* | -8% | x | x | x
CCOC(=O)c1cccc(NC(=O)CC(c2cc(OC)c(OC)c(OC)c2)N2Cc3ccccc3C2=O)c1 (stereo unspecified) | i | 89µM* | -13% | i | 6% | i
COc1ccc(-c2coc3cc(O)cc(O)c3c2=O)cc1 | x | -34%[57.5 µM] | -20%[53.3 µM] | x | x | x
CCCCOc1ccc(C(=O)N2CCN(CCc3ccccn3)CC2)cc1 | i | 1% | 4% | i | -5% | 8.9µM*
COc1ccc(NS(=O)(=O)c2ccc3c(c2)[C@H]2C=CC[C@H]2[C@@H](c2ccc(C(=O)O)cc2)N3)cc1 | i | u | 35µM* | i | u | i
Cc1ccc(C)c(N2CCN(C(=O)NCc3noc4ccccc34)CC2)c1 | i | -2% | -7% | i | 0% | i
CO[C@@]1(NC(=O)CSCC#N)C(=O)N2C(C(=O)O)=C(CSc3nnnn3C)CS[C@@H]21 | x | 14µM* | 3%[53.3 µM] | x | x | i
CCOc1ccc(-c2cn3c(n2)sc2cc(C(=O)NCCCN4CCCCC4)ccc23)cc1 | i | 50µM* | 0% | i | -2% | i
Cc1ccc(-n2c(-c3cccc(C)c3)nc3c(cnn3-c3ccccc3)c2=O)cc1 | i | u | -10% | i | 2% | i
Cc1cccc(CNc2ncnc3ccc(-c4ccoc4)cc23)c1 | x | 8% | x | x | x | x
Oc1cc(CNC(=S)/C=C/c2cc(O)c(O)c(Br)c2)cc(O)c1O | x | 45µM* | u | x | x | x
